About 1,300 (0.68%) of roughly 190,000 compounds were called active. Cut-off read from the data, not from the text of the source: active = inhibition above about 50%; inactive = the rest. For the sample, actives were picked, then their nearest neighbours and some compounds at random.
molecular target: Mannose-6-phosphate isomerase (Homo sapiens) (UniProt P34949); assay: human PMI inhibitors, high substrate, primary screen, biochemical, fluorescence intensity, high mannose 6-phosphate (AID 1220); conditions: recombinant PMI enzyme, coupled fluorescence intensity; at 20 µM; active compounds read high
Sequence (P34949 whole entry, looked up): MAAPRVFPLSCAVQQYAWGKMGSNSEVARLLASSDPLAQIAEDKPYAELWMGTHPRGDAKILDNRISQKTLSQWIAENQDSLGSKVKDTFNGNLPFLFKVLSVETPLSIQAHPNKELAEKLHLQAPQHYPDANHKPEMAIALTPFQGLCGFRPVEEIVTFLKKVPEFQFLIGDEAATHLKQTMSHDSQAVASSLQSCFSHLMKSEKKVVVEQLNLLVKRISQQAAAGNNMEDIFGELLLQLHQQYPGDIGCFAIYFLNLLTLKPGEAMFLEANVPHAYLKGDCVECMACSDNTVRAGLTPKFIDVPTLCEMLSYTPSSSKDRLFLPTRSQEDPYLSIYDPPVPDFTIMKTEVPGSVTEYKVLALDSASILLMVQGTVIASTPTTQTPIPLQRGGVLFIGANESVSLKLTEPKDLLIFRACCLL

SMILES | inhibition
O=C(O)C1CCCCC1C(=O)Nc1ccccc1F (stereo not given) | 7% (inactive)
CO[C@H]1C=CO[C@@]2(C)Oc3c(C)c(O)c4c(O)c(c(C=NN5CCN(C6CCCC6)CC5)c(O)c4c3C2=O)NC(=O)C(C)=CC=C[C@H](C)[C@H](O)[C@@H](C)[C@@H](O)[C@@H](C)[C@H](OC(C)=O)[C@@H]1C | 73.8% (active)
COCCCNc1ncnc2c1[nH]c1ccccc12 | 16.1% (inactive)
O=C(Cn1cncn1)NCc1ccc(Cl)cc1 | -13.3% (inactive)
Nc1ccc(Nc2ccccc2N)cc1 | 52.9% (active)
Cc1ccc(Sc2nc3c(c(=O)[nH]c(=O)n3C)n2CCc2ccccc2)cc1 | 18.4% (inactive)
Cc1ccc(CC2CC(=O)N(c3ccncc3)C2=O)cc1 (stereo not given) | 1.2% (inactive)
CCOP(=O)(OCC)C(Nc1ccccn1)c1ccccc1 (stereo not given) | -3.9% (inactive)
COc1cc(/C=C(\C#N)c2nc3ccc(C)cc3[nH]2)c([N+](=O)[O-])cc1OC | 47.8% (inactive)
CC(C)(Cl)C1Cc2cc3ccc(=O)oc3cc2O1 (stereo not given) | -9.9% (inactive)
CC/C(=N/OC(=O)c1cccc(C)c1)C(=O)c1cccs1 | -0.6% (inactive)
CC(C)CCNC(=O)C(c1ccc(O)cc1)N(Cc1cccs1)C(=O)C1COc2ccccc2O1 (stereo not given) | 9.3% (inactive)
COc1cc2c(cc1NC(=O)CSc1cccc[n+]1[O-])oc1ccccc12 | -6.2% (inactive)
O=S(=O)(Nc1cccc2[nH]ncc12)c1cccs1 | 5.1% (inactive)
Clc1ccc(-c2ccc(C=Nc3ccc(N4CCOCC4)cc3)o2)cc1 | 24.7% (inactive)
O=C(O)c1ccc(NC2=C/C(=N/S(=O)(=O)c3ccccc3)c3ccccc3C2=O)cc1 | -34.1% (inactive)
C(=N\Nc1nc2ccccc2[nH]1)/c1ccccn1 | -33.9% (inactive)
CCNC(=S)N1CCN(C(c2ccccc2)c2ccccc2)CC1 | 18.7% (inactive)
Cc1nc(SCC(=O)c2ccccc2)n[nH]1 | 51.2% (active)
Cc1cc(NC(=O)c2sc(Nc3ccc(F)c(Cl)c3)nc2N)no1 | -10.8% (inactive)
Cc1ccc(C(C)C)c(OCC(=O)N2CCOCC2)c1 | 4.1% (inactive)
COC(=O)C1=C(C)N(C)C(=O)NC1c1cc2c(cc1[N+](=O)[O-])OCO2 (stereo not given) | 42.7% (inactive)
CC1CCN(S(=O)(=O)Cc2ccccc2Cl)CC1 | 56.9% (active)
COc1ccc(NC(=O)c2ccc(Br)o2)cc1 | 13.3% (inactive)
CC1(C)CC(=O)C2=C(C1)N(c1ccc(F)cc1)C(N)=C(C#N)C2c1cccs1 (stereo not given) | 28.6% (inactive)
COC(=O)COc1ccc(/C=C2/NC(=O)N(CC(=O)OC)C2=O)cc1 | 1.1% (inactive)
O=C(NCC(=O)N1CCN(S(=O)(=O)c2cccs2)CC1)c1ccc(Cl)cc1 | 5.3% (inactive)

SMILES | inhibition
O=[N+]([O-])c1ccc2c(c1Nc1ccccc1)=NC1(CCCCC1)N=2 | 58.9% (active)
COc1ccc(N=C2C(=O)Nc3ccccc32)cc1 | 43% (inactive)
O=C1CCC(/C=C/c2ccccc2)=NN1Cc1ccc(F)cc1 | -0.5% (inactive)
COc1ccc2nc(N3CCCC3)c(C#N)cc2c1 | -5.8% (inactive)
CCN(CC)C(=O)C1=C(C)Nc2nnnn2C1c1cccnc1 (stereo not given) | 6.1% (inactive)
CCCNC(=O)Cc1c(O)c2ccccc2[nH]c1=O | 6.5% (inactive)
O=C1N/C(=C\c2ccccc2)C(O)=C1C=NCc1ccccc1 | -1.9% (inactive)
c1ccc(COc2ccc(OCCN3CCCC3)cc2)cc1 | 16.3% (inactive)
O=S(=O)(c1ccc(NC(=S)Nc2ccc3c(c2)OCO3)cc1)N1CCOCC1 | 52.2% (active)
Cc1cc(C)n2c(Nc3ccc4c(c3)OCCO4)c(-c3ccc(C)o3)nc2n1 | 0.2% (inactive)
Cc1ccc(-c2nnn(CC(=O)N(CC3CCCO3)C(C(=O)NCC3CCCO3)c3ccc(F)cc3)n2)o1 (stereo not given) | 2.7% (inactive)
CCN(CC)S(=O)(=O)c1ccc(C(=O)OCn2c(SC)nnc(C)c2=O)cc1 | 12.1% (inactive)
Cc1ccc(NS(=O)(=O)c2ccc(Br)s2)nc1 | 66.2% (active)
CCOC(=O)C1=C(CSc2nc(C)cc(C)c2C#N)OC(N)=C(C#N)C1c1ccccc1 (stereo not given) | 47% (inactive)
CCN1C(c2ccccc2)=C(c2ccccc2)S/C1=C/C=C1\SC(=S)N(C)C1=O | 54.4% (active)
COc1ccc(C(C(=O)Nc2ccc3c(c2)OCO3)N(C)C(=O)Cc2c[nH]c3ccccc23)cc1 (stereo not given) | 18.8% (inactive)
CC(Cl)c1cc(-c2ncc(C(F)(F)F)cc2Cl)no1 (stereo not given) | -4.3% (inactive)
CCN1/C(=C/c2cc[n+](C)cc2)C=Cc2cc(C)ccc21 | 66.7% (active)
CC(=O)c1cc2c(cc1NC(=O)CN1CCN(c3ccc(F)cc3)CC1)OCO2 | 5.5% (inactive)
CCN(c1cccc(C)c1)C(C(=O)Nc1ccc(OC)cc1)c1cc2c(cc1[N+](=O)[O-])OCO2 (stereo not given) | 54.3% (active)
CC(=O)N1CCC2(CC1)CC(=O)c1cc(OCC(=O)N3CCOCC3)ccc1O2 | -1.2% (inactive)
CCN(CC)c1nc(-c2ccccn2)nc(-c2ccccc2)c1C#N | -5.4% (inactive)
CC(=O)Nc1ccc(S(=O)(=O)NNC(=O)COc2cccc3ccccc23)cc1 | 1.3% (inactive)
COc1cc(C)c(Cl)cc1S(=O)(=O)NCCCN1CCOCC1 | 2% (inactive)
CO/N=C/CC(=O)c1cnc(-c2ccccc2)s1 | 57.6% (active)
Cc1ccc2cccc(NC(=O)C(F)(F)F)c2n1 | 9.3% (inactive)
CC1Cc2nc(SCC(=O)N3CCCC3)n(C)c(=O)c2S1 (stereo not given) | 9.6% (inactive)

SMILES | inhibition
O=C(Cn1cncn1)N/N=C/c1ccc(Cl)cc1 | -5% (inactive)
NC(=O)C1=C[C@@H](c2ccc(Br)cc2)C[C@@H](OCc2ccc(CO)cc2)O1 | 27.4% (inactive)
O=[N+]([O-])c1ccc(O)c2ncccc12 | 9% (inactive)
CCN1C(=O)/C(=C/C=C2/Sc3ccc4ccccc4c3N2CCO)SC1=S | -5.4% (inactive)
COCC(C)NC(C(=O)Nc1ccc(C)c(Cl)c1)c1ccccc1 (stereo not given) | 1.8% (inactive)
O=C(O)[C@@H]1[C@@H]2C[C@@H]2CN1c1ncccc1[N+](=O)[O-] | 65.1% (active)
CC1=CC(=O)C=C(C)C1=NOC(=O)c1cccc([N+](=O)[O-])c1 | -3% (inactive)
Cc1ccc(C(=O)NNc2cc(N3CCCC3)nc(N3CCCC3)n2)cc1 | 51.4% (active)
O=C1c2ccccc2-c2onc3ccc(NCCCn4ccnc4)c1c23 | 14.4% (inactive)
Cc1ccc(S(=O)(=O)Nc2nc3ccc(S(=O)(=O)N4CCCC4)cc3s2)cc1 | -22.6% (inactive)
Cc1ccc(/C(N)=N/OC(=O)c2cccc(F)c2)cc1 | 3.9% (inactive)
CCOC(=O)N1CCC(NC(=O)c2ccc3c(c2)N(Cc2ccccc2)CCS3)CC1 | 13.2% (inactive)
N#CC(C#N)=Cc1cccn1-c1ccc(S(N)(=O)=O)cc1 | 0% (inactive)
COc1cc(C(=O)NCCC(=O)N2CCN(C)CC2)cc(OC)c1OC | -1% (inactive)
O=C(O)C1CC=CCC1C(=O)Nc1cccc(C(=O)N2CCCCC2)c1 (stereo not given) | -20.1% (inactive)
N#CC1=C(N)Oc2[nH]c(=S)[nH]c(=O)c2C12C(=O)Nc1ccccc12 (stereo not given) | 46.2% (inactive)
O=C1/C(=C\c2cccs2)SC(=S)N1C1CCS(=O)(=O)C1 (stereo not given) | 12% (inactive)
COC(=O)c1cccc([N+](=O)[O-])c1CN1CCCC(C(N)=O)C1 (stereo not given) | -6.5% (inactive)
CCCn1nnc(NC(=O)c2ccc(OCC)c(Cl)c2)n1 | 2% (inactive)
CCOc1cc(N2CCOCC2)c(OCC)cc1NC(=O)COc1ccccc1[N+](=O)[O-] | 23.9% (inactive)
CCCC1=[N+](CC(C)=O)CCn2c(C)ccc21 | -7.3% (inactive)
CCC(C)(C(=O)NC1CCCC1)N(Cc1cccs1)C(=O)c1ccccn1 (stereo not given) | 59.3% (active)
COc1cc(/C=C2/CCc3ccccc3C2=O)cc(OC)c1OC | 23.1% (inactive)
COc1ccc(C)cc1NC(=O)c1ccoc1C | 3.7% (inactive)
Cc1cc(=O)n2nc(N3CCC(C(=O)NC4CCCc5ccccc54)CC3)sc2n1 (stereo not given) | -0.3% (inactive)
Cc1cccc(NC(=O)NCC(F)(F)F)n1 | -6.3% (inactive)
CCN(c1ccccc1)S(=O)(=O)c1ccc(Cl)c(NC(=O)COC(=O)C2CC2C)c1 (stereo not given) | 6.5% (inactive)

SMILES | inhibition
CNS(=O)(=O)c1cc(C(=O)OCC(=O)NC2CCCc3ccccc32)ccc1Cl (stereo not given) | 9.4% (inactive)
COC(=O)CNC(=O)c1cccc(Cl)c1 | -5% (inactive)
CCc1nnc(NC(=O)CSc2nnc3c4ccccc4n(C)c3n2)s1 | 2% (inactive)
COc1ccc(CN2CCN(Cc3ccc(C)cc3)C(CCO)C2)cc1OC (stereo not given) | -5.7% (inactive)
CCN(C#N)c1nc(NC(C)C)nc(NC(C)(C)C)n1 | 5.4% (inactive)
COc1ccc(Oc2coc3cc(OC(=O)/C=C/c4ccc(F)cc4)ccc3c2=O)cc1 | -6.3% (inactive)
CCCCc1nnc(NC(=O)CSc2nc(N)cc(=O)[nH]2)s1 | 51.1% (active)
CC1=CC(=O)C(C(C)C)=CC1=NC(=O)c1ccc(C)cc1 | 79% (active)
Cc1ccc(-n2c(C)cc(C(=O)COc3cccnc3[N+](=O)[O-])c2C)cc1 | 54.5% (active)
CCN(CC)c1ccc(/C=N/NS(=O)(=O)c2cccc([N+](=O)[O-])c2)cc1 | -83.2% (inactive)
Cc1ncoc1C(=O)Nc1ccccc1-c1ccccc1 | -4.1% (inactive)
CCn1cc([N+](=O)[O-])c(C(=O)NCc2ccc(Cl)cc2)n1 | -5% (inactive)
CC(C)=CC(=O)N1CCCc2ccccc21 | 10.1% (inactive)
Cc1ccc(-c2cc(C(=O)O)n(-c3ccc(S(N)(=O)=O)cc3)n2)cc1 | -17.2% (inactive)
CN(C)c1cccc2c(C=C(C#N)C#N)ccc(N(C)C)c12 | 63.9% (active)
O=[N+]([O-])c1ncccc1Oc1nc(-c2cccnc2)nc2ccccc12 | 65.8% (active)
O=C(Nc1ccc2[nH]c(=O)[nH]c2c1)Nc1ccc(F)cc1F | 55.8% (active)
O=C(c1ccccc1)N(Cc1cccnc1)C1(C(=O)Nc2ccccc2)CCCCC1 | -14% (inactive)
S=C(c1ccc(-c2ccc(Cl)c(Cl)c2)o1)N1CCOCC1 | -7.4% (inactive)
Cc1oc2c(c1C(=O)N1CCC(C)CC1)C(=O)c1ccccc1C2=O | 54.7% (active)
CC(C)Cc1nc(N2CCC(C(N)=O)CC2)c2nnn(Cc3ccccc3)c2n1 | -15% (inactive)
COc1ccc(N2CC(NC(=O)Nc3ccccc3)CC2=O)cc1 (stereo not given) | -16.3% (inactive)
Cc1ccc(C)c2nc3sc(C(=O)N4CCOCC4)c(N)c3cc12 | 2.2% (inactive)
O=C(CCC(=O)N/N=C/c1cc(Cl)cc(Cl)c1O)NCc1ccccc1 | 17.9% (inactive)

Source: PubChem BioAssay AID1220 (Sanford-Burnham Center for Chemical Genomics, 2008)
